Rpn11 inh: blocks the human proteasome subunit Rpn11; O00487; human 26S proteasome, Ub4-pepOG fluorescence polarization; 20S core pre-blocked with epoxomicin; inhibition, % at 20 µM; hit rate 0.59% among 360,000;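 active means inhibition at 20 µM, scaled to each plate's controls, above about 33%, limit read from the data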
Target sequence (O00487 whole entry, looked up): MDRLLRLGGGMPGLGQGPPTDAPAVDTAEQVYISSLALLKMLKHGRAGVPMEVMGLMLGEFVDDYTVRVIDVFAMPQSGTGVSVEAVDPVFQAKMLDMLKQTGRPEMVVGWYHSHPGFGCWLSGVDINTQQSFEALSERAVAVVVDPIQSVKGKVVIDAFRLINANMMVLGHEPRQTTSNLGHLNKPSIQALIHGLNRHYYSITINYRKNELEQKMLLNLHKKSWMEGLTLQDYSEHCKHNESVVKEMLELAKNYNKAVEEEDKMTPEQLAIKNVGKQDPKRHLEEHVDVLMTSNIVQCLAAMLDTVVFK
PP5 primary: inhibitors of human protein phosphatase 5 (PP5); P53041; hit rate 0.18% among 320,000; purified PP5c, OMFP substrate fluorescence; inhibition, % at 6.7 µM;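 active means inhibition above the campaign's mean inhibition across all tested compounds plus 3 SD, cut at about 9.5% in these data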;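 further: 0% = DMSO only and 100% = 100 µM cantharidin control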
PREPL inh: inhibitors of human prolyl oligopeptidase-like enzyme PREPL | Q4J6C6 | recombinant PREPL, fluorescence polarization activity-based probe | inhibition, % at 5.96 µM | hit rate 0.68% among 320,000 | AID 2751;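 further: 0% = enzyme with DMSO and 100% = wells lacking enzyme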
PP1 inh: blocks human PP1-alpha phosphatase, a PP5 counter-screen; purified PP1alpha, OMFP fluorescence; AID 2235; P62136; hit rate 0.9% among 320,000; inhibition, % at 6.7 µM;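 active means inhibition above the mean inhibition of all tested compounds plus 3 SD, computed separately for each screening campaign, cut at about 15% in these data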
Target sequence (P62136 whole entry, looked up): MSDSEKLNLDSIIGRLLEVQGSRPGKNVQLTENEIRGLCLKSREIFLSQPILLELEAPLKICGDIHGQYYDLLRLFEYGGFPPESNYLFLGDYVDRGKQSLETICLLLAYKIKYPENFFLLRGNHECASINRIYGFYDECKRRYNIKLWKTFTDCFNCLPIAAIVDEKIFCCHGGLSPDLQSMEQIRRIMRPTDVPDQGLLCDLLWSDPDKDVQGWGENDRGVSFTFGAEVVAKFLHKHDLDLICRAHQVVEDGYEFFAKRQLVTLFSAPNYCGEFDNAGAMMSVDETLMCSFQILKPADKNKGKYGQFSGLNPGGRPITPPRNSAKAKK
NadD inh: NadD (S. aureus) enzyme inhibition; purified NadD enzyme, colorimetric absorbance read-out; inhibition, % at 20 µM; hit rate 0.78% among 360,000; AID 602399; in the data active means inhibition above about 26%
PP1 confirm: human PP1 phosphatase inhibition, confirmation; hit rate 52% among 1,900; purified PP1alpha, OMFP substrate fluorescence; inhibition, % at 6.7 µM; AID 2358; shares compounds with PP1 inh;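 active means mean PP1 inhibition above a set limit taken from the earlier primary screen, cut at about 15% in these data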
PP5 counter: counter-screen for PP1 inhibitors: human PP5 phosphatase inhibition | shares compounds with PP1 inh | AID 2360 | inhibition, % at 6.7 µM | hit rate 4% among 1,900 | purified PP5c, OMFP fluorescence;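 active means mean PP5 inhibition over triplicate wells above about 9.5% taken from the earlier PP1 screen, limit read from the data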
PREPL confirm: human PREPL inhibition, confirmation; shares compounds with PREPL inh; recombinant PREPL, fluorescence polarization activity probe; inhibition, % at 5.96 µM; hit rate 67% among 2,000;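 further: 0% = protein with DMSO and 100% = wells lacking protein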
Rpn11 inh conf: confirmation of human proteasome Rpn11 inhibitors; AID 602318; shares compounds with Rpn11 inh; inhibition, % at 20 µM; purified human 26S proteasome, Ub4-pepOG fluorescence polarization; proteasome pretreated with epoxomicin; hit rate 29% among 1,900; in the data active means inhibition above about 40%
MMP-2 counter: MMP-2 (human) inhibition counter-screen. shares compounds with Rpn11 inh. recombinant MMP-2, FRET peptide cleavage fluorescence. inhibition, % at 20 µM. hit rate 4% among 1,900. AID 602330; in the data active means inhibition above about 40%;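 further: human MMP-2 activated beforehand with APMA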
Thrombin FP: counter-screen for RPN11 inhibitors: inhibition of bovine thrombin | shares compounds with Rpn11 inh | bovine thrombin cleavage of Ub4-pepOG, fluorescence polarization | inhibition, % at 20 µM | hit rate 13% among 1,900 | AID 602333;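 active means mean inhibition at least 40% at 20 µM, or signal 3 deviations below plate average, so some actives read negative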;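 further: plate controls were thrombin with DMSO for no effect and buffer wells lacking thrombin for full effect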
An asterisk follows results filed as active; . = not tested or not shown. Only some compounds are listed: those with a hit (about 2.4% of all), similar ones and a draw of the others. Unless noted, no stated cut-off is given here; in the data, active means inhibition above about 43%; inactive means the rest.

SMILES	Rpn11 inh	PP5 primary	PREPL inh	PP1 inh	NadD inh	PP1 confirm	PP5 counter	others
Cc1cc([N+](=O)[O-])c2ccccc2[n+]1[O-]	3	-1	-6	-2	7	.	.
CCCCn1c(=O)c(C(=O)Nc2ccccc2)c(O)c2ccccc21	-8	2	15	-2	-3	.	.
CNc1ccc2nc3ccccc3[n+](C)c2c1	-36	5	98*	3	-3	.	.	PREPL confirm=84*
Clc1ccc(C(c2ccc(Cl)cc2)n2cc[n+](CC(OCc3ccc(Cl)cc3Cl)c3ccc(Cl)cc3Cl)c2)cc1 (centres undefined)	105*	5	-2	52*	80*	35*	9
c1ccc(Cn2ccnc2)cc1	3	0	-2	-3	6	.	.
O=c1[nH]c(O)c(/C=C2/C=CC(c3cc(Cl)ccc3Cl)=N2)c(=O)[nH]1	15	-2	17	19*	64*	47*	-6
CCCCCCn1c(=O)c(C(=O)Nc2ncccc2C)c(O)c2ccccc21	4	5	-10	26*	15	18*	-2
Cc1ccc(C[n+]2c(-c3ccc(C)cc3)cc(-c3ccc(C)cc3)cc2-c2ccc(C)cc2)cc1	-13	2	55*	24*	9	-6	1	PREPL confirm=52*
CC1Oc2cc3c(-c4c(O)cc(O)c5c(O)c6c(cc45)OC(C)C(C)C6=O)c(O)cc(O)c3c(O)c2C(=O)C1C (centres undefined)	23	5	85*	57*	36*	25*	2
CCCCn1c(=O)c(C(=O)Nc2ncccc2C)c(O)c2ccccc21	1	2	-1	28*	28	26*	-1
C[n+]1c2ccccc2nc2ccc(NCCO)cc21	-9	6	69*	1	10	.	.	PREPL confirm=66*
O=C(O)C1C2CCC(O2)C1C(=O)Nc1ccc(Cl)cc1 (centres undefined)	-2	69*	0	63*	0	18*	26*
CN(C)N=O	6	0	11	-1	-3	.	.
CS(=O)(=O)c1ccc(C(=O)N2CCC(C(=O)O)(c3ccccc3)CC2)cc1	-3	0	-3	0	-1	.	.
Clc1ccc(CSC(Cn2ccnc2)c2ccc(Cl)cc2Cl)cc1 (centres undefined)	3	5	-85	26*	19	20*	3
O=C(O)C1C2CCC(O2)C1C(=O)NC1CCCCC1 (centres undefined)	-8	76*	10	73*	-3	48*	56*
O=C(O)CC1OCC=C2CN3CCC45C6=CC(=O)C(=O)C([N+](=O)[O-])=C6NC4C1C2CC35 (centres undefined)	-4	21*	11	33*	22	53*	2
O=C(O)CC1OCC=C2CN3CCC45c6ccccc6NC4C1C2CC35 (centres undefined)	7	0	-3	-1	-4	.	.
C=CCCC1(CC(C)C)C(=O)NC(=S)NC1=O	2	.	.	.	0	.	.
O=C1NC(=S)N(c2ccc(F)cc2)C(=O)/C1=C/c1ccco1	.	0	17	40*	.	68*	1
CCOC(=O)[C@]12Cc3cc(C)ccc3[C@H]1N(C1CCCCC1)C(=O)c1ccccc12	.	.	.	.	4	.	.
CSCCC(N=Cc1c(O)n(-c2ccc(Cl)cc2)c(=O)[nH]c1=O)C(=O)OC(C)(C)C (centres undefined)	1	2	-4	13	8	.	.
NC(N)=N/N=C/c1ccc(N(c2ccccc2)c2ccccc2)cc1	91*	6	77*	38*	13	25*	-3	PREPL confirm=68*;Rpn11 inh conf=71*;MMP-2 counter=-8;Thrombin FP=0
COc1ccc(NC(=O)C2C3CCC(O3)C2C(=O)O)c(OC)c1 (centres undefined)	-3	76*	-5	75*	-1	29*	46*
Clc1ccc(COC(Cn2ccnc2)c2ccc(Cl)cc2Cl)cc1 (centres undefined)	4	2	-14	29*	29	20*	2
SMILES	Rpn11 inh	PP5 primary	PREPL inh	PP1 inh	NadD inh	PP1 confirm	PP5 counter	others
CN1C(=O)N(C)C(=O)C2(Cc3cc(N)ccc3N3CCN(c4ccccc4F)CC32)C1=O (centres undefined)	.	2	30	23*	.	32*	1
COc1ccc(OC)c(N2C(=O)/C(=C/c3ccco3)C(=O)NC2=S)c1	.	0	41	68*	.	17*	-4
CC(=O)OC1CCC2(C)C(=CC(=O)C3C2CCC2(C)C(OC(C)=O)CCC32)C1 (centres undefined)	-5	.	.	.	-2	.	.
O=[N+]([O-])CCO	5	-1	3	-1	4	.	.
N=Cc1c(O)n(-c2ccc(C34CC5CC(CC(C5)C3)C4)cc2)c(=O)[nH]c1=O	.	5	-11	20*	8	22*	4
O=C(Nc1ccc(Cl)cc1)N1CC1	3	.	.	.	1	.	.
O=C(Cn1nc(-c2ccccc2)ccc1=O)N1CCC2(CC1)OCCO2	-2	0	-2	-3	2	.	.
CCOC1=C(N2CC2)C(=O)C(OCC)=C(N2CC2)C1=O	-2	.	.	.	1	.	.
NC(=O)CN1CC(c2ccccc2)CC1=O (centres undefined)	1	1	-4	-4	1	.	.
Nc1ccccc1C(=O)OCc1ccc([N+](=O)[O-])cc1	-1	1	9	-3	0	.	.
C[C@@]12C(=O)OC(=O)[C@]1(C)C1CCC2O1	2	94*	-8	95*	4	93*	93*
O=C(NC1CN2CCC1CC2)c1cc(Cl)c([N+](=O)[O-])c2nc[nH]c12 (centres undefined)	-12	0	14	0	-5	.	.
CCCCCn1c(=O)c(C(=O)Nc2ccccc2C)c(O)c2ccccc21	-10	2	29	-2	-8	.	.
O=P(Oc1ccccc1)(Oc1ccccc1)N1CCN(c2ccc(F)cc2)CC1	-3	4	13	-1	2	.	.
c1cncc(C2Nc3cccc4cccc(c34)N2)c1	-4	1	22	23*	18	-5	-1
Cc1ccc(/C=C2\C(=O)NC(=S)N(c3cccc(F)c3)C2=O)o1	.	0	-6	2	7	.	.
